Screening data from PubChem.
Shown are actives, neighbours in structure and some others; about 1.3% of the full set was active somewhere.
MazEF act: MazEF (E. coli) toxin RNase activation; FAM/BHQ RNA-DNA oligo cleavage fluorescence, 5 h; P0AE70; AID 504720; activation, % at 20 µM; 350,000 compounds, 0.32% hits; in the data active = activation above about 50%
Target sequence (P0AE70 whole entry, looked up): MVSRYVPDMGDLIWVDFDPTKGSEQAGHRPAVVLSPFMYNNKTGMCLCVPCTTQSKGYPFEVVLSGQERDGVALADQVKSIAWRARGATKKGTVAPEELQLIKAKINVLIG
RN4220 kill: S. aureus RN4220 growth inhibition | 330,000 compounds, 0.33% hits | inhibition, % (no concentration beside the values) | AID 1259311 | OD600, 16 h; in the data active = inhibition above about 85%;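 also: plate controls were untreated cells for no effect and reference antibiotic for full effect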
TcdB GH inh: TcdB glycohydrolase inhibition; P18177; TcdB glycohydrolase enzymatic assay, plate reader; inhibition, % at 9.99 µM; 350,000 compounds, 0.24% hits; in the data active = inhibition above about 10%
ugtP null kill: kills S. aureus RN4220 lacking UgtP; S. aureus RN4220 ugtP deletion, OD600 growth, 16 h; growth inhibition, % (no concentration beside the values); 330,000 compounds, 0.54% hits; AID 1259309; in the data active = growth inhibition above about 68%;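 also: plate controls were untreated wells for no effect and antibiotic for full effect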
Mtb hypoxia inh: reduces hypoxia-regulated biosensor signal in M. tuberculosis; M. tuberculosis hypoxia-regulated fluorescent reporter, fluorescence; fluorescence inhibition, % (no concentration beside the values); 300,000 compounds, 0.1% hits; AID 1159583; in the data active = fluorescence inhibition mostly above about 23%, no sharp cut-off; inactive = mostly below about 17%
PfHsp40 rescue: rescue of PfHsp40-mediated yeast toxicity; S. cerevisiae expressing PfHsp40, growth rescue, ATP luminescence; growth rescue, % at 12.5 µM; 340,000 compounds, 0.68% hits; AID 504582; in the data active = growth rescue above about 28%, passing the limit was not always enough; inconclusive = no clear call, values can overlap the other calls;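 also: yeast W303a lacking pdr1 and pdr3 grown in galactose medium; growth measured after three days at 30 °C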
Active calls of the source: *; u = inconclusive; x = no result given; + = active, no number.

SMILES | MazEF act | RN4220 kill | TcdB GH inh | ugtP null kill | Mtb hypoxia inh | PfHsp40 rescue
O=C(CNC(=O)c1cccc(Br)c1)NN=Cc1cc(Br)cc(Br)c1O | x | -10 | x | -10 | 6 | x
O=S(=O)(N=C(Nc1ccccc1)C(F)(F)F)c1ccccc1 | x | 2 | x | 6 | 13 | x
O=C(O)COc1ccccc1C(Nc1ccccn1)c1cc(Cl)c2cccnc2c1O (configuration not stated) | 2 | 18 | x | -5 | -3 | 58*
NC(N)=NS(=O)(=O)c1ccc(NC(=S)Nc2ccc(F)cc2)cc1 | 6 | 2 | 2 | 9 | 16 | -2
c1ccc(C2=Nc3ccccc3OC2)cc1 | -15 | 7 | x | 9 | x | 50*
ON=C1CCCC/C1=C\c1ccccc1 | x | 7 | x | 2 | 4 | x
O=C(Nc1ccccc1C(=O)Nc1nnc(C(F)(F)F)s1)c1ccccc1Cl | -3 | 88* | 4 | 90* | x | -1
COCC(=O)N1[C@@H](CO)[C@@H]2c3ccccc3N(C(=O)C3CC3)C[C@@H]21 | x | x | 0 | x | x | x
CCN(CC)S(=O)(=O)c1ccc(C(=O)Nc2nnc(-c3ccco3)o2)cc1 | 3 | 20 | x | -6 | -12 | 0
CC(C)(C)C1CCC(=NNS(=O)(=O)c2ccc(Br)cc2)CC1 (configuration not stated) | 66* | 2 | x | 4 | x | 0
Cc1cccc(Cn2cc(/C=C/[N+](=O)[O-])c3ccccc32)c1 | -16 | 52 | x | 25 | 4 | 1
Nc1c(C(=O)Nc2ccccc2F)sc2nc(Cc3ccccc3)cc(C(F)(F)F)c12 | + | 3 | 1 | 2 | -3 | -1
Nc1ccc(C2(c3ccc(N)cc3)c3ccccc3C(=O)c3ccccc32)cc1 | 2 | -3 | 0 | 4 | 7 | 2
O=C(CC12CC3CC(CC(C3)C1)C2)NN=Cc1ccncc1 | x | 5 | x | -5 | 8 | x
Cc1ccc(S(=O)(=O)N2CCCC2C(=O)Nc2ccc(O)cc2)cc1 (configuration not stated) | 6 | 4 | 10* | 5 | x | 1
COc1ccc(N2C(=O)CC(SCc3ccc(Cl)cc3)C2=O)cc1 (configuration not stated) | 12 | 3 | -1 | -2 | 12 | 70*
CC(C)(C)c1cc(NCCCn2ccnc2)n2ncc(-c3ccccc3)c2n1 | 20 | 58 | 2 | 85* | 7 | 0
COc1ccc(NC(=O)C2CC(=O)N(c3ccccc3F)C2)cc1S(=O)(=O)N1CCCCC1 (configuration not stated) | 6 | x | 13* | x | x | x
COC(=O)[C@@]12CCCN1C(c1ccc(-c3ccc(OC)cc3)c(OC)c1)C1C(=O)N(C)C(=O)C12 (some centres not stated) | x | 6 | x | 14 | -7 | x
N#C[C@H]1[C@@H](c2ccccc2-c2ccccc2F)[C@H](CO)N1C(=O)C1CCOCC1 | x | x | 2 | x | x | x
CSc1nc(-c2ccc(C)cc2)nc(C(Cl)Cl)n1 | 6 | 1 | x | 2 | 78* | 0
O=C(C[n+]1cccc(Br)c1)c1ccccc1 | 3 | 5 | 1 | 0 | 7 | 1
CCC1Sc2ccc(S(=O)(=O)Nc3ccc(OC)c(OC)c3)cc2NC1=O (configuration not stated) | 3 | 8 | 1 | 1 | -4 | 0
CCC(C(=O)OC)n1cnc2scc(-c3ccc(C)c(C)c3)c2c1=O (configuration not stated) | 5 | 3 | 2 | 8 | 10 | 166*
CC(C)C=NNc1nc(-c2ccc(Br)cc2)cs1 | x | -4 | x | 30 | 4 | x
SMILES | MazEF act | RN4220 kill | TcdB GH inh | ugtP null kill | Mtb hypoxia inh | PfHsp40 rescue
Oc1cc2c(cc1C(c1ccc(Cl)c(Cl)c1)N1CCCC1)OCO2 (configuration not stated) | -18 | 41 | -5 | 87* | 4 | 6
CCCCNC(=O)OC1CC2CCN3C(=O)CCCC(C1Cc1ccccc1)C23 (configuration not stated) | x | 3 | x | 0 | 18 | x
Oc1ccc(N=Nc2ccccc2C(F)(F)F)c2cccnc12 | 0 | 96* | 0 | 99* | 16 | 0
O=C(NC(=S)NNC(=O)c1cnccn1)c1ccc(Cl)cc1 | 6 | 16 | -1 | -1 | 35* | 0
Cc1ccc([N+](=O)[O-])cc1N/C=C1\CCCCC1=O | 98* | 17 | 0 | -5 | 14 | -1
CC1=Nc2ccccc2/C1=C\c1nc(-c2ccccc2)oc1O | -4 | 1 | x | 67 | -1 | 0
COc1ccc(N2CCN(C(=O)c3ccc(CS(=O)Cc4ccc(C)cc4)o3)CC2)cc1 (configuration not stated) | 2 | -7 | 1 | 96* | 3 | 0
O=C(NC(CO)Cc1ccc([N+](=O)[O-])cc1)C(Cl)Cl (configuration not stated) | 15 | 94* | x | 99* | x | 0
CC1C(Sc2ccccc2)CC(=O)OC1c1ccc(-c2ccccc2)cc1 (configuration not stated) | x | 5 | x | 0 | 9 | x
Cc1cc(C)nc(SCc2cc(=O)c(OC(=O)c3ccc(S(=O)(=O)N4CCCC4)cc3)co2)n1 | -1 | 2 | x | 10 | 13 | 130*
CCOC(=O)c1c(N)sc(C(O)(C(F)(F)F)C(F)(F)F)c1-c1ccc(Cl)cc1 | -8 | 100* | x | 100* | 0 | 4
NC(N)=NS(=O)(=O)c1ccc(NC(=S)NC(=O)/C=C/c2ccccc2)cc1 | -39 | 3 | 0 | 5 | -7 | 0
CCCCCn1c(=O)c(C(=O)Nc2ccccc2S(N)(=O)=O)c(O)c2ccccc21 | -5 | 100* | -1 | 100* | 0 | 1
NNS(=O)(=O)c1ccc(N2CCCC2=O)c([N+](=O)[O-])c1 | 227* | 7 | -3 | 7 | 12 | -1
COC(=O)CSc1nc2cc3c(cc2cc1C)OCCO3 | 0 | 17 | x | 1 | 8 | 163*
O=C(C1CC1)N(Cc1ccco1)c1nc(-c2ccccc2)cs1 | 5 | -5 | x | 96* | -2 | -2
N#CC1=C(N)OC2=C(CN(Cc3ccccc3)C/C2=C\c2cccnc2)C1c1cccnc1 (configuration not stated) | 7 | x | x | x | x | 0
Cc1ccc(-n2nc(C(=O)N3CCOCC3)cc2-c2ccc(Cl)cc2)cc1 | 5 | -3 | x | 92* | x | 0
CCCNC(=O)N[C@H]1C=C[C@H](CC(=O)N2CCN(C)CC2)O[C@@H]1CO | x | x | -2 | x | x | x
CCOc1cc(C=NO)cc(Br)c1OCc1ccc(Cl)cc1 | x | -8 | x | 91* | 5 | x
C[C@H]1CN([C@@H](C)CO)S(=O)(=O)c2ccc(/C=C/c3ccccc3)cc2O[C@@H]1CN(C)Cc1ccccc1 | x | x | 0 | x | x | x
O=C(C[C@@H]1CC[C@@H]2[C@H](COC[C@H](O)CN2C(=O)c2ccc3c(c2)OCO3)O1)NCCN1CCCC1 | x | x | 1 | x | x | x
COc1ccccc1NC(=S)NN=C(C)c1ccccn1 | 3 | x | -2 | x | x | 180*
O=C(O)c1cc2c([nH]c1=O)CCCC2 | 7 | -1 | x | 9 | x | 0
CCOc1cccc(C=NNc2ccc(S(=O)(=O)N(CC)CC)cn2)c1O | x | 20 | x | 100* | 1 | x
CCOc1ccc(C2CC=C(C(=O)O)C(c3cccc(Cl)c3)N2S(=O)(=O)c2ccc(C)cc2)cc1 (configuration not stated) | x | 14 | x | 26 | 10 | x
